The results in this text go back to PubChem BioAssay AID1566 (Sanford-Burnham Center for Chemical Genomics, 2009).

Among all 290,000 compounds or so, about 1,800 (0.62%) were called active. The sample as a whole holds a higher share of actives than the screen did. Unmarked numbers belong to inactive results. Rule as the data show it: active = inhibition above about 50%; inactive = the rest.

The test in a line: NOD2 signaling inhibitors, cell-based, luminescence, uHTS, HEK293 (AID 1566). To be noted: HEK293 NOD2/NF-kB luciferase reporter, at 4 µM, active compounds read high.
Consider `COc1ccc(CC(=O)Nc2cccnc2)cc1`, for which the inhibition was -3%.

For the compound `O=C(COc1ccccc1)Nc1ccccc1NS(=O)(=O)c1cccs1`, the inhibition was 11.6%.

Turning to `CCOC(=O)c1sc2ccccc2c1OC(=O)c1ccccc1`, the inhibition is 27.7%.

For `COc1cccc(CNC(=O)C2CCC(=O)N(C3CC3)C2)c1OC` (stereo unspecified), the inhibition was -2.5%.

As to `c1cncc(CNc2ncnc3sccc23)c1`, the inhibition was 21.1%.

For the compound `O=C(/C=C/c1cn(-c2ccccc2)nc1-c1cccnc1)c1ccco1`, the inhibition was -74.6%.

In the case of `C#CC(=O)N(c1ccc(OC)c(OC)c1)C(C(=O)NC1CCCC1)c1cccs1` (stereo unspecified), the inhibition is -0.2%.

Regarding `O=C(Nc1ccc(O)c(C(=O)O)c1)Oc1ccccc1`, the inhibition was 8.6%.

`Cc1cccc(C(=O)NC(=S)Nc2ccc(N3CCOCC3)cc2)c1`: the inhibition is 7.7%.

Turning to `COc1ccc(C(=O)Nn2c(SCc3cccc([N+](=O)[O-])c3)nc3ccccc3c2=O)cc1`, the inhibition is 40.4%.

On to `Cc1ccc(NS(=O)(=O)c2cccc(C(=O)NNC(=O)c3cccn3C)c2)c(C)c1`, for which the inhibition is -2.3%.

With `Cc1ccc(-n2nc3c(=O)n(CCCC(=O)N4CCC(C)CC4)nc(C)c3c2C)cc1`, the inhibition was 27.9%.

In the case of `CC(=O)Nc1ccc(SC(C)C(=O)NC2CCCC2)cc1` (stereo unspecified), the inhibition is -6.7%.

For `CCCc1ccc(-c2cc(C(=O)Nc3ccc([N+](=O)[O-])cn3)c3ccccc3n2)cc1`, the inhibition is -29.8%.

As to `NS(=O)(=O)c1ccc(CCNC(=O)c2cc(-c3ccc(Br)cc3)nc3ccccc23)cc1`, the inhibition is -18.4%.

In the case of `COC(=O)CNc1nc(C2CC2)nc2c1nnn2Cc1ccccc1Cl`, the inhibition was 7.3%.

As to `Cc1ccc[n+](C(C)C(=O)c2ccc(-c3ccccc3)cc2)c1` (stereo unspecified), the inhibition was 23.2%.

Consider `CCCC(C(=O)NC1CCCC1)N(CC1CCCO1)C(=O)c1snc(C(N)=O)c1N` (stereo unspecified), for which the inhibition was -7.3%.

With `N/C(=N\OC(=O)c1cccc(Cl)c1)c1ccccn1`, the inhibition was -99.8%.

For the compound `Cc1ccc(S(=O)(=O)C(C#N)c2nc3ccccc3nc2N2CCCCC2)cc1` (stereo unspecified), the inhibition was 7.4%.

`CCCCCCCC(=O)N/N=C/c1ccc([N+](=O)[O-])o1`: the inhibition was 16.9%.

Consider `Cc1ccc(OCC(=O)c2cc(C)c(C)cc2C)c([N+](=O)[O-])n1`, for which the inhibition was 12.2%.

For the compound `Cc1ccc(NS(=O)(=O)c2ccc(-c3cnc(C4CC4)o3)cc2)cc1`, the inhibition was -3.1%.

`CCC(=O)N1CCN(c2ccc(NC(=S)NC(=O)COc3ccccc3)cc2)CC1`: the inhibition was 8.2%.

As for `CCCCN(CC)CCCNC(=O)Cn1nc(Cc2ccncc2)c2ccccc2c1=O`, the inhibition is 2.4%.

Turning to `O=C(Nc1ccccc1)c1c(F)cccc1F`, the inhibition was -8%.

For the compound `O=C(CN1C(=O)NC2(CCCC2)C1=O)N1CCN(S(=O)(=O)c2ccccc2Br)CC1`, the inhibition is 3.9%.

`Cc1cc(C(=O)NNC(=S)NCC(C)C)no1`: the inhibition was -0.2%.

As for `COC(=O)CSc1nnc(CNC(=O)c2ccc(S(=O)(=O)N3CCCCC3)cc2)n1C`, the inhibition was 12.8%.

As for `CCCC(=O)N1CCN(c2ccc([N+](=O)[O-])cc2Cl)CC1`, the inhibition was -6.8%.

As to `c1ccc(-c2noc(-c3ccc4ccccc4c3)n2)nc1`, the inhibition was 45%.

Consider `Cc1ccc(C(=O)O/N=C(/c2nonc2N)N(C)C)cc1`, for which the inhibition was 12.2%.

For the compound `CC1(C)Cc2c(c(-c3ccco3)nc3sc4c(NCCO)ncnc4c23)CO1`, the inhibition was 16.6%.

In the case of `CCOC(=O)c1ccc(N2C(=O)C(CC(N)=O)N(NC(=O)c3cccc(F)c3)C2=S)cc1` (stereo unspecified), the inhibition was 4.2%.

For the compound `CC1=CC(=C2C(=O)c3ccccc3C2=O)C=C(C)O1`, the inhibition was -31.6%.

For `Cc1ccc(C2=NN(C(=O)CCl)C(c3ccco3)C2)o1` (stereo unspecified), the inhibition is -44.2%.

Consider `Cc1ccc(NS(=O)(=O)c2c(C)nc3sccn3c2=O)cc1C`, for which the inhibition was 12.9%.

With `CCOC(=O)C1=C(c2ccccc2)O/C(=C(/C#N)C(F)(F)F)S1`, the inhibition is 51.4% (active).

Turning to `COc1ccc2cnn(CCOc3ccccc3)c(=O)c2c1OC`, the inhibition was -68.5%.

Consider `Cc1oc(-c2ccccc2Cl)nc1CSc1nc2c(c(=O)[nH]1)CCC2`, for which the inhibition is -2%.

As for `CC1C(=O)N(Cc2ccccc2)c2ccccc2N1C(=O)c1ccccc1` (stereo unspecified), the inhibition is 13.9%.

As to `CC(=O)Nc1cccc(NC(=O)CSc2nnc(NC(=O)C3CC3)s2)c1`, the inhibition was 2.1%.

As for `Cc1oc(-c2ccc(Cl)cc2)nc1CS(=O)CC(=O)NCCCN1CCOCC1` (stereo unspecified), the inhibition was 16.6%.

In the case of `COC(=O)c1ccccc1NS(=O)(=O)c1ccc(NC(C)=O)cc1`, the inhibition was 1.9%.

Turning to `Cc1cccc(NC(=O)CCSc2ccccc2)c1C`, the inhibition was -32.5%.

Take `O=C(N/N=C/c1ccco1)c1cccc(NC(=O)c2ccccc2Cl)c1`: the inhibition was 50.6% (active).

Turning to `COc1cccc(/C=N/NC(=O)c2nnn(-c3nonc3N)c2C(C)C)c1`, the inhibition was 26.6%.

For the compound `COc1ccc(Nc2cc(Sc3ccc(OC)cc3)ncn2)cc1`, the inhibition is 55.2% (active).

On to `CCC(=O)Nc1cccc2ccccc12`, for which the inhibition was 15.5%.

`Nc1ccc(Oc2cc(N)cc(Oc3ccccc3)c2)cc1`: the inhibition was -93.4%.

Take `CC(=O)c1c(C)[nH]c(C(=O)OCC(=O)Nc2ccc([N+](=O)[O-])cc2Cl)c1C`: the inhibition is 11%.

Take `NC(=O)C1CCN(C(=O)C2CCC(=O)N(C3CCCCCC3)C2)CC1` (stereo unspecified): the inhibition was -3.9%.

Consider `CN(c1ccc2nc3ccccc3c(=O)n2n1)C1CCCCC1`, for which the inhibition was 79% (active).

With `CC(=O)c1c(C)[nH]c(C(=O)OCC(=O)Nc2cc(Cl)ccc2[N+](=O)[O-])c1C`, the inhibition was 5.7%.

With `Cc1ccc(N2CC(C(=O)N3CCN(C(=O)c4ccco4)CC3)CC2=O)cc1` (stereo unspecified), the inhibition is 3.8%.

With `CC(=O)c1cccc(NC(=O)N2CCCCCC2)c1`, the inhibition was 6.3%.

On to `O=C(NC1CCCc2c1cnn2-c1ccccc1F)c1ccccn1` (stereo unspecified), for which the inhibition is -49.8%.

With `Oc1ccc2ccccc2c1N=Nc1nccs1`, the inhibition is 91.9% (active).

With `COc1ccccc1OCC(=O)NC1CCCCCC1`, the inhibition is 10.3%.

Regarding `COc1ccc(-c2cc(=O)oc3cc(OC(C)C(=O)O)ccc23)cc1` (stereo unspecified), the inhibition is -5.9%.

As to `COc1ccc(-c2nc3ccccc3n2Cc2ccccc2)cc1`, the inhibition is -2.8%.
